High-throughput results (PubChem)
FBW7 act: human FBW7 E3 ligase activation, primary screen; Q969H0; AlphaScreen FBW7–phospho-cyclin E peptide binding, activator screen; normalized activity (activation), % at 26.1 µM; 650,000 compounds, 0.13% hits; AID 1259310; in the data active = normalized activity above about 1.9%;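 note: purified mutant Fbw7 with reduced substrate affinity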
MITF inh: blocks human microphthalmia-associated transcription factor. O75030. AlphaScreen MITF homodimerization, bead proximity signal. inhibition, % at 2.6 µM. 650,000 compounds, 0.91% hits; in the data active = inhibition above about 50%
TEAD-YAP inh: TEAD-YAP interaction inhibition; inhibition, % at 9.12 µM; AID 1259422; HEK-TIYL cells, TEAD-Gal4/YAP UAS-luciferase luminescence; 640,000 compounds, 1.4% hits; in the data active = inhibition above about 32%
GPR151 activ: activates the human receptor GPR151 | activation, % at 11.2 µM | 650,000 compounds, 1% hits | Q8TDV0 | PathHunter beta-arrestin GPR151 cells, luminescence; in the data active = activation above about 4.9%
Target sequence (Q8TDV0 whole entry, looked up): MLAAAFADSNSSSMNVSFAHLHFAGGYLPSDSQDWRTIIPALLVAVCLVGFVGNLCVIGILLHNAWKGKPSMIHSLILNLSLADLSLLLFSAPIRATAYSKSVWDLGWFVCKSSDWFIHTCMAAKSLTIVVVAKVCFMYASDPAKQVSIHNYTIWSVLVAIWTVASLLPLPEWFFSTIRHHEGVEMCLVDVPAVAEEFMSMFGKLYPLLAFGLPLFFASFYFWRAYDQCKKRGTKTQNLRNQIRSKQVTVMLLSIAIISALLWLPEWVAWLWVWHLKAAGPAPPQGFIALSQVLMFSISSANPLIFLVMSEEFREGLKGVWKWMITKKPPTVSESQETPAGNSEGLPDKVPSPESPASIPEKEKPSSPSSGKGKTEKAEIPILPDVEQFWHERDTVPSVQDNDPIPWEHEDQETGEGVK
GPR151 confirm: human GPR151 activation, confirmation screen. 6,700 tested, under 10 active. shares compounds with GPR151 activ. GPR151 PathHunter beta-arrestin cells, luminescence, 90 min; % of EA-reagent control over plate median. activation, % at 11.2 µM;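 active = mean percent activation across replicates above the confirmation screen cutoff of 4.91%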
GPR119 counter: GPR119 activation, counter-screen for GPR151 activators; shares compounds with GPR151 activ; GPR119 PathHunter beta-arrestin cells, luminescence, 90 min; 0 = compound-well median, 100 = enzyme-acceptor control; 6,700 compounds, 0.3% hits; AID 1508611; activation, % at 11.2 µM;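 active = mean percent activation in the counterscreen above 29.09%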;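 note: counterscreen on off-target GPR119 to flag nonselective hits from the GPR151 activator screen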
Large screens that a line does not name were inactive (follow-up assays come after a bar, where shown); ! = not confirmed by another sample. Sampled rows, rich in hits. Any-hit rate of the full collection: about 3.4%.

Cc1nc(NC(=O)/C=C/c2ccc3c(c2)OCO3)sc1C(=O)N(C)C	none
Cc1ccccc1CN[C@H]1C[C@H]2C(=O)N[C@H](CC(C)C)C(=O)N2C1	none
COc1ccccc1-c1cnc2ccc(NCc3ccc(S(N)(=O)=O)cc3)nn12	GPR151 activ 9.4 | GPR151 confirm inactive | GPR119 counter inactive
O=C/C(=C\Nn1cnnc1)c1nc2ccccc2o1	GPR151 activ 15 | GPR151 confirm inactive | GPR119 counter inactive
CCOC(=O)c1sc2ncn(/N=C/N(C)C)c(=O)c2c1C	GPR151 activ 7.1 | GPR151 confirm inactive | GPR119 counter inactive
COc1ccc(-c2nnc(SCC(=O)c3cc(C)n(CC4CCCO4)c3C)o2)cc1 (centres undefined)	GPR151 activ 4.9 | GPR151 confirm inactive | GPR119 counter inactive
O=C1NC(=O)C(=Cc2cc(Br)ccc2OCc2ccccc2F)C(=O)N1	GPR151 activ 13.7 | GPR151 confirm inactive | GPR119 counter inactive
Oc1cccc(Nc2nc(N3CCOCC3)c3ccccc3n2)c1	none
CC(NC(=O)C1CC1)C(c1cccs1)N1CCN(c2ccccc2)CC1 (centres undefined)	GPR151 activ 5.7 | GPR151 confirm inactive | GPR119 counter inactive
Nc1cccc(-c2cccc(C(=O)NC3CCN(Cc4ccccc4)CC3)n2)c1	GPR151 activ 5.3 | GPR151 confirm inactive | GPR119 counter inactive
CC1=CCC2C(=O)N(C(C)c3ccccc3)C(=O)C2C1 (centres undefined)	GPR151 activ 7.5 | GPR151 confirm inactive | GPR119 counter inactive
COc1ccc(-c2cc(=O)c3c(O)cc(OC)cc3o2)cc1	none
Cc1ccc2c(c1)-c1c(cnn1CC(=O)NCCN(C)C)CO2	GPR151 activ 11 | GPR151 confirm inactive | GPR119 counter inactive
CC(Nc1ccc(C(F)(F)F)cc1[N+](=O)[O-])C(=O)O (centres undefined)	none
COC(=O)c1nnn(CC(=O)Nc2ccc(Br)c(C)c2)c1C(=O)OC	none
CC(=O)c1c(C)nnn1-c1nonc1C	GPR151 activ 5.1 | GPR151 confirm inactive | GPR119 counter inactive
O=C(NCCCN1CCN(c2ccccc2F)CC1)c1ccc(CNc2nc(=S)[nH]c3ccccc23)cc1	none
Cc1cc(C(=O)N(CCn2cccn2)c2nc3c(F)cccc3s2)on1	none
CCCCNc1nc(SCC(=O)c2ccc(O)c(O)c2)nc2ccccc12	MITF inh 56, GPR151 activ 5.6 | GPR151 confirm inactive | GPR119 counter inactive
COC(=O)c1c[nH]n2c(NC3CCC(C)CC3)c(-c3ccc(Cl)cc3)nc12 (centres undefined)	none
CSc1cccc(NC(=O)CN(c2ccc(F)c(Cl)c2)S(C)(=O)=O)c1	GPR151 activ 8.5 | GPR151 confirm inactive | GPR119 counter inactive
COC(=O)c1ccc2c(c1)N(Cc1nc(-c3ccccc3C)oc1C)C(=O)C1CCCN21 (centres undefined)	none
CC(C(=O)OCC(=O)c1ccc(Br)cc1)N1C(=O)C2C3CCC(C3)C2C1=O (centres undefined)	none
O=C(NCc1ccccc1)c1cnc(N2CCN(Cc3ccc4c(c3)OCO4)CC2)s1	none
COc1ccc(S(=O)(=O)Nc2cc(C)ccc2OC)cc1Cl	none
CCOc1ccc(C23CC4CC(CC(C(=O)O)(C4)C2)C3)cc1	none
CC(=O)Nc1ccc(NC(=O)C(C)Oc2ccc(C)cc2)cc1 (centres undefined)	none
Cc1ccc(-c2nnc3sc(NC(=O)CC(C)C)nn23)cc1	GPR151 activ 26.8 | GPR151 confirm inactive | GPR119 counter inactive
CC/C(C)=N/NC(=O)c1ccc(C(=O)N/N=C(\C)CC)cc1	GPR151 activ 8.3 | GPR151 confirm inactive | GPR119 counter inactive
O=C(Oc1ccc2c(-c3cc4ccccc4oc3=O)cc(=O)oc2c1)C1CC1	GPR151 activ 9.2 | GPR151 confirm inactive | GPR119 counter inactive
O=C(COc1ccc(Cl)cc1Cl)OCc1ccco1	GPR151 activ 6.5 | GPR151 confirm inactive | GPR119 counter inactive
CCC(C)n1c(=O)c2sccc2n2c(CCCC(=O)N3CCc4ccccc4C3)nnc12 (centres undefined)	none
COc1ccc(CN2CCOCC2)cc1OC	none
O=C(NC(c1ccccc1Cl)c1ccc2cccnc2c1O)c1ccccc1 (centres undefined)	TEAD-YAP inh 72.0, GPR151 activ 7.5 | GPR151 confirm inactive | GPR119 counter inactive
